According to the supplement of paper PMC6555819:

Tests used:
Assay in all cases: PBM binding z-score (relative to random genomic background probes); higher = stronger binding; sequences stand for … in GC…GCGATTGACAGCGTAGAATGAAGG
[1] = tested on: FXR:RXRa (NR concentration 270 nM, RXRa partner concentration 90 nM)
Procedure, shortened: (§1)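 Binding z-scores were set against random background probes. The data came from custom Agilent 4×180K protein-binding microarrays carrying double-stranded probes with 34-nt variable regions, incubated 1 h with ligand-free nuclear receptor dimers. Partner-specific antibodies detected binding, and scanned fluorescence was regression-normalized.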

[2] = tested on: LXRa:RXRa (NR concentration 270 nM, RXRa partner concentration 90 nM)
Procedure, shortened: as §1

[3] = tested on: LXRa homodimer (NR concentration 270 nM)
Procedure, shortened: as §1

[4] = tested on: LXRb:RXRa (NR concentration 270 nM, RXRa partner concentration 90 nM)
Procedure, shortened: as §1

[5] = tested on: LXRb homodimer (NR concentration 270 nM)
Procedure, shortened: as §1

[6] = tested on: PPARa:RXRa (NR concentration 270 nM, RXRa partner concentration 90 nM)
Procedure, shortened: as §1

[7] = tested on: PPARg:RXRa (NR concentration 180 nM, RXRa partner concentration 90 nM)
Procedure, shortened: as §1

[8] = tested on: PPARg:RXRa 270nM:90nM, anti-RXR (NR concentration 270 nM, RXRa partner concentration 90 nM)
Procedure, shortened: as §1

[9] = tested on: PPARg:RXRa 30nM:10nM, anti-RXR (NR concentration 30 nM, RXRa partner concentration 10 nM)
Procedure, shortened: as §1

[10] = tested on: PPARg:RXRa 90nM:30nM, anti-RXR (NR concentration 90 nM, RXRa partner concentration 30 nM)
Procedure, shortened: as §1

[11] = tested on: PPARg:RXRa DBDmut IVT, anti-RXR (DBD mutation: RXRa K156A/R161A, NR concentration 270 nM, RXRa partner concentration 90 nM)
Procedure, shortened: as §1

[12] = tested on: PPARg:RXRa IVT, anti-PPARg (NR concentration 270 nM, RXRa partner concentration 90 nM)
Procedure, shortened: as §1

[13] = tested on: PPARg DBDmut:RXRa IVT, anti-PPARg (DBD mutation: PPARg1 K132A/R137A, NR concentration 270 nM, RXRa partner concentration 90 nM)
Procedure, shortened: as §1

[14] = tested on: PPARg DBDmut IVT, anti-PPARg (DBD mutation: PPARg1 K132A/R137A, NR concentration 270 nM)
Procedure, shortened: as §1

[15] = tested on: PPARg homodimer (NR concentration 180 nM)
Procedure, shortened: as §1

[16] = tested on: PXR:RXRa (NR concentration 270 nM, RXRa partner concentration 90 nM)
Procedure, shortened: as §1

[17] = tested on: PXR homodimer (NR concentration 270 nM)
Procedure, shortened: as §1

[18] = tested on: RARa:RXR (NR concentration 270 nM, RXRa partner concentration 90 nM)
Procedure, shortened: as §1

[19] = tested on: RARa homodimer (NR concentration 270 nM)
Procedure, shortened: as §1

[20] = tested on: RARb:RXRa (NR concentration 270 nM, RXRa partner concentration 90 nM)
Procedure, shortened: as §1

Row | Sequence | PBM binding z-score [1] | PBM binding z-score [2] | PBM binding z-score [3] | PBM binding z-score [4] | PBM binding z-score [5] | PBM binding z-score [6] | PBM binding z-score [7] | PBM binding z-score [8] | PBM binding z-score [9] | PBM binding z-score [10] | PBM binding z-score [11] | PBM binding z-score [12] | PBM binding z-score [13] | PBM binding z-score [14] | PBM binding z-score [15] | PBM binding z-score [16] | PBM binding z-score [17] | PBM binding z-score [18] | PBM binding z-score [19] | PBM binding z-score [20]
1 | ACTAGCAGGTCAAGTTTGGGTCACTCAAACAAAG | 5.89 | 4.79 | 1.41 | 3.88 | 1.28 | 4.83 | 4.43 | 4.76 | 1.27 | 3.41 | 4.12 | 4.73 | 0.847 | 0.843 | 3.76 | 4.22 | 0.228 | 5.89 | 0.164 | 4.61
2 | CGTCCAAGGTCAAAGGACAGTGAAGAGATGACGG | 6.9 | 5.32 | 0.749 | 3.74 | 1.13 | 5.6 | 5.59 | 5.73 | 2.46 | 4.8 | 2.81 | 3.71 | 1.49 | 0.353 | 2.89 | 3.74 | 0.957 | 4.39 | 0.706 | 5.21
3 | CCTGCTAGGTCATGGTCAGCTCATCTACAGTATG | 3.3 | 2.63 | 0.179 | 1.95 | 0.157 | 3.42 | 2.25 | 2.85 | 0.448 | 1.72 | 4.36 | 3.86 | -0.0537 | -0.157 | 1.09 | 1.52 | -0.186 | 2.4 | 0.349 | 4.08
4 | ACTATTAGTTGACTTAGGGCATCCGATACGACGC | -0.0291 | 0.0994 | 0.216 | -0.154 | 0.3 | -0.203 | 0.827 | 0.149 | 0.353 | 0.396 | 0.311 | 0.614 | 1.03 | 0.574 | 0.0693 | 0.114 | 0.228 | 0.0202 | 0.624 | 0.643
5 | TGATATAGGTAAACAGGTGAAAGTCCGTAAGTTA | 0.277 | 0.353 | 0.0822 | 0.388 | 0.0217 | 2.37 | 3.95 | 3.81 | 1.65 | 3.09 | 5.35 | 5.64 | 1.01 | 0.48 | 0.911 | 0.29 | 0.346 | 0.703 | 1.11 | 0.511
6 | TGAATGAGGTTATAAGATAAGGGAACGTTGCAAA | 1.34 | 1.2 | -0.153 | 0.988 | 0.119 | 2.45 | 1.43 | 1.62 | 0.912 | 1.51 | 0.589 | 1.42 | 1.45 | 0.957 | 0.436 | 0.669 | 0.0149 | 1.32 | -0.0101 | 1.04
7 | CCTACTGGGCTAAAAAGGTCATTGATGCCGATAA | 3.31 | 3.96 | 3.16 | 3.89 | 0.0245 | 4.67 | 2.38 | 3.6 | 1.21 | 2.6 | 2.24 | 2.86 | -0.829 | -0.574 | 2.32 | 4.35 | 1.23 | 4.77 | 0.346 | 3.82
8 | CGTCCAAGGTCATAGGAGGTCAGTGAGGACAGAT | 7.69 | 7.5 | 5.15 | 6.18 | 0.987 | 5.86 | 5.58 | 5.89 | 2.52 | 4.86 | 3.74 | 4.55 | 1.02 | 0.649 | 5.73 | 6.88 | 11.7 | 6.37 | 3.47 | 5.29
9 | GCTGCTAGGTCAGGTTGATCAGCTAACGGGTACG | 1.01 | 0.585 | -0.478 | 0.353 | -0.451 | 1.47 | 0.663 | 0.926 | -0.231 | 0.36 | 3.25 | 2.17 | -1.1 | -0.366 | 0.196 | 0.316 | -0.392 | 0.656 | -0.919 | 3.06
10 | CCTCGGAGGACAGAAGGTCAGAACTGTCCGCTTT | 0.99 | 1.35 | 0.337 | 1.03 | -0.707 | 1.54 | -0.0634 | 0.635 | -0.743 | 0.0441 | 0.127 | -0.242 | -0.806 | -1.38 | 0.826 | 1.1 | 0.0205 | 1.7 | 0.442 | 2.85
11 | CTACCAAGGTGAACAAGGGCGTTGATTACTATTC | 0.636 | 0.274 | -0.543 | 0.44 | -0.701 | 1.39 | 0.678 | 0.967 | -0.0752 | 0.624 | 2.71 | 2.55 | -0.498 | 0.223 | 0.114 | 0.993 | -0.0327 | 0.539 | -0.306 | 1.81
12 | CTAGAAAGGTCGTGCTCAGGTGAGTATACCAAAC | 4.5 | 3.64 | 0.405 | 3.02 | 0.336 | 4.78 | 2.51 | 3.48 | 0.919 | 2.34 | 0.638 | 1.62 | -0.0853 | 0.547 | 1.73 | 2.82 | 0.0874 | 4.02 | 0.32 | 3.63
13 | ATATGTAGTTTACATCCGGGTCATTCAGGCTATG | 1.49 | 2.34 | 1.08 | 2.31 | 1.04 | 2.59 | 1.19 | 1.19 | 0.609 | 1.53 | 1.36 | 2.27 | 1.09 | 1.65 | 1.01 | 2.91 | 3.16 | 2.85 | 0.262 | 1.51
